ERa SRC1 pot – enhances coactivator binding to human estrogen receptor alpha; TR-FRET ERalpha-LBD/SRC-Cy5 coactivator binding, 2 h; 100 = basal binding, no effect; AID 639; 86,000 compounds, 1.3% hits; coactivator binding (% of control), % at 25.6 µM; in the data active = activity above about 200%;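 also: binding measured in presence of low estradiol as agonist stimulus; 0% = peptide alone without receptor and 100% = receptor with peptide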
Candida biofilm – kills Candida albicans biofilms | 85,000 compounds, 0.14% hits | AID 834 | inhibition, % at 6 µM | C. albicans biofilm + clotrimazole, Alamar Blue;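 active = inhibition above 20%; inactive = inhibition below 20%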;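 also: preformed 24 hr biofilms exposed to compound for 48 hr; 0% = biofilm without compound and 100% = blank killed by clotrimazole plus chlorhexidine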
MT1-MMP txn act – MT1-MMP promoter transcription activation. HT1080 MT1-MMP promoter luciferase reporter, luminescence, overnight; hits give high values. AID 750. 86,000 compounds, 0.16% hits. activation factor at 10 µM;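 active = activation factor of at least 2 for MT1-MMP transcription at 10 µM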
ERa coact inh – blocks coactivator binding to human estrogen receptor alpha; AID 629; P03372; inhibition, % at 25.6 µM; 86,000 compounds, 1.7% hits; TR-FRET ER-alpha LBD / SRC-1 peptide, estradiol-bound; in the data active = inhibition above about 50%;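 also: 0% = receptor plus peptide control and 100% = peptide only without receptor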
ERb SRC1 inh – ER-beta (human) coactivator binding inhibition | inhibition, % at 25.6 µM | AID 633 | Q92731 | TR-FRET ER-beta LBD / SRC1-Cy5 peptide binding; receptor agonist-loaded with 1 µM estradiol | 86,000 compounds, 1.3% hits;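 active = compounds whose percent inhibition of the receptor-coactivator binding signal exceeds about 50% in the single-dose screen, limit read from the data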;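 also: 0% = receptor plus peptide wells without compound and 100% = peptide-only wells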
EphB4 ephrin blk – blocks human EphB4 binding to ephrin-B2. EphB4 LBD / TNYL-RAW-Alexa532 peptide, fluorescence polarization. P54760. 97,000 compounds, 0.15% hits. inhibition, % at 7 µM;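 active = inhibition above the screen-wide mean inhibition plus 3 SD, cut at about 15% in these data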;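 also: 0% = DMSO wells and 100% = excess unlabeled TNYL-RAW peptide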
Target sequence (P54760 whole entry, looked up, the tested form may be a part): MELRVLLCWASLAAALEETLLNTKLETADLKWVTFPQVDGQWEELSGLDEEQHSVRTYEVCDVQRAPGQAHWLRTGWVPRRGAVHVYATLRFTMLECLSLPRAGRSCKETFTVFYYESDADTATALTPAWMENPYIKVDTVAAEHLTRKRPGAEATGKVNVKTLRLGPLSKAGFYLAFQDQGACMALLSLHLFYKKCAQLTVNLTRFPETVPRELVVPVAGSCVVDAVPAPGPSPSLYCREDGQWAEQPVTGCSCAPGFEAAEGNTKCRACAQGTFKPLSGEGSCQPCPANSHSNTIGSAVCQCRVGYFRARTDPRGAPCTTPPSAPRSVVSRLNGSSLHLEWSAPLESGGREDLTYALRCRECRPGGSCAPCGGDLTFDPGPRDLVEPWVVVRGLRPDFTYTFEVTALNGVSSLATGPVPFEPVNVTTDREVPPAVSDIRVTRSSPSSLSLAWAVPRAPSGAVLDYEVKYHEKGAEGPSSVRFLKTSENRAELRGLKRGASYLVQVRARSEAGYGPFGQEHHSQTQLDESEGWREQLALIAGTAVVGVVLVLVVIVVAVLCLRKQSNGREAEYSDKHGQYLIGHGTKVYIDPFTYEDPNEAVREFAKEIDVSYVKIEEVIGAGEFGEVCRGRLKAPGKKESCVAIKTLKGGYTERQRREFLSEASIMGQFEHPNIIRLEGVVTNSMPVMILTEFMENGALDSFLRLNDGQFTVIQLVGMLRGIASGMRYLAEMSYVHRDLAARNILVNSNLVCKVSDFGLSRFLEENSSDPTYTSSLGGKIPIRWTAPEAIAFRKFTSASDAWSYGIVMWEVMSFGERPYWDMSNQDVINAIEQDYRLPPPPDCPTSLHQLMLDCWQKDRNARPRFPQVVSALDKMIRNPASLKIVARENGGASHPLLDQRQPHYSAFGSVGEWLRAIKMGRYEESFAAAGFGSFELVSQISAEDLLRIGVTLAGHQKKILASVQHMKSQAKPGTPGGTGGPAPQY
The depositor's hits bear a star; · = no result given; [ ] = another dose, or the depositor's remark. Only some compounds are listed: those with a hit (about 3.2% of all), similar ones and a draw of the others.

SMILES	ERa SRC1 pot	Candida biofilm	MT1-MMP txn act	ERa coact inh	ERb SRC1 inh	EphB4 ephrin blk
CN(C)S(=O)(=O)N(CC(=O)N(Cc1ccccc1)Cc1ccccc1)c1ccccc1	110.6	5.9	1.2	54.5*	37.3	-3.7
COc1ccc(C2NC(=O)N(CCCC(=O)O)C(C)=C2C(=O)OCc2ccccc2)cc1 (stereo not drawn)	·	·	1.2	·	·	·
Cc1cnc(-c2nnc(N(C)C(=O)c3ccccn3)s2)cn1	92.8	7.9	1.1	15.7	16.6	·
COc1ccccc1NS(=O)(=O)c1ccc(C(=O)OCC(=O)NCc2ccco2)cc1	63.4	7.4	1.1	72.6*[fluorescence artefact?]	45.1	0.1
CN1C(=O)C(=C2CCCCCC2)SC1=S	103.3	5.6	1	-6.2	-11.4	0.9
O=C1Nc2ccccc2SC(c2ccccc2)C1O (stereo not drawn)	14.8	5.5	1.4	95.2*	87.9*	-1.0
CCOc1ccc(NS(=O)(=O)c2cc(Cl)ccc2OC)cc1	99.4	0.9	1.1	2.8	-2.5	-7.0
Cc1c(NS(=O)(=O)c2ccc3c(c2)OCCO3)cccc1-c1nc2cccnc2s1	243.9*[fluorescence artefact?]	7.5	·	13.0	4.7	-3.4
COc1ccc(-n2nc(C(=O)NCc3ccco3)c3c4ccccc4n(C)c3c2=O)cc1	328.8*[fluorescence artefact?]	2.8	1.1	3.7	2.3	·
CCOC(=O)c1c(C)c(C(=O)NCC2CCCO2)c(C)n1C (stereo not drawn)	111.7	5.9	1.5	-4.7	-6.9	-2.9
CCN(CC)S(=O)(=O)c1ccc(C(=O)OCC(=O)c2ccc3c(c2)NC(=O)CO3)cc1	·	·	·	·	·	8.3
O=C(CN(Cc1ccccc1F)C(=O)Cn1nnc(-c2cccs2)n1)NC1CCCCC1	102.5	1.4	1.1	19.6	12.9	-3.3
COc1ccccc1NC(=O)CN(C)S(=O)(=O)c1ccc(F)cc1	102.9	2.8	1.2	-23.9	-21.5	-6.2
Clc1ccc(-c2nc(-c3ccccn3)no2)cc1Cl	264.7*	5.5	0.5	26.9	17.3	2.2
NC(=O)c1c(NC(=O)COC(=O)CSc2nnc(-c3ccc(Cl)cc3)o2)sc2c1CCC2	41.2	9.0	1.2	58.3*[fluorescence artefact?]	45.9	0.6
O=C(COc1ccc(F)c(Cl)c1)c1ccc[nH]1	39.6	3.2	1.3	66.5*[fluorescence artefact?]	45.2	-3.0
O=C(Nc1ccc2oc(=O)ccc2c1)c1cccnc1Cl	102.2	0.7	1.1	-7.9	-20.6	3.1
COc1ccc(NC(=O)Cn2nnc(-c3ccccc3NC(=O)c3cccs3)n2)cc1	237.5*[fluorescence artefact?]	5.2	1	32.8	30.3	5.2
COC(=O)c1ccc(C(NC(=O)OCc2ccccc2)/C(F)=C/[C@@H](C)C(=O)N2CCN(C)CC2)cc1 (stereo partly drawn)	·	·	1.5	·	·	·
COc1ccc(/C(O)=C2\C(=O)C(=O)N(CCCN(C)C)C2c2ccccc2F)cc1Cl (stereo not drawn)	126.3	4.0	1.2	-2.7	-3.6	·
Cc1cccc(NC(=O)CSc2nc3ccccc3c3nc(CCc4c(C)n[nH]c4C)nn23)c1	30.9	7.4	1	66.5*[fluorescence artefact?]	45.2	1.9
Cc1cc(-c2nc3cccnc3s2)ccc1NS(=O)(=O)c1ccc2c(c1)OCCO2	204.1*[fluorescence artefact?]	10.6	·	9.9	15.9	-3.6
COC(=O)[C@@]1(Cc2ccccc2)[C@H]2c3cc(C(=O)N4CCCC4)n(Cc4ccccn4)c3C[C@H]2CN1C(=O)c1ccccc1	·	·	1.2	·	·	·
O=C(NCc1ccccc1)c1ccc(C(=O)N(C2CCCCC2)C2CCCCC2)cc1	75.9	75.7*	·	1.2	5.5	-4.2
COc1ccc(CCNC(=O)Cn2nnc(-c3cccc(OC)c3OC)n2)cc1OC	101.2	1.5	1.1	-2.9	10.2	0.7
SMILES	ERa SRC1 pot	Candida biofilm	MT1-MMP txn act	ERa coact inh	ERb SRC1 inh	EphB4 ephrin blk
CCc1nnc(NC(=O)C2Cc3ccccc3CN2S(=O)(=O)c2cccs2)s1 (stereo not drawn)	79.8	·	1.4	55.2*	27.3	2.1
Cc1ccc(CN(c2ccc(C(=O)Nc3cccnc3)cc2)S(C)(=O)=O)cc1	97.3	0.5	1.1	-5.5	-5.6	0.9
COc1cccc(NC(=O)c2ccc3snnc3c2)c1	150.6	2.4	1.8	-56.1	-45.0	1.2
CS(=O)(=O)N1CCN(c2ccccc2NC(=O)Cc2ccc(Cl)cc2)CC1	947.9*[fluorescence artefact?]	9.5	1	-4.8	1.0	-1.7
c1ccc(-c2cc3n(c2)CCc2ccccc2-3)cc1	83.7	6.5	2.6*	-27.5	-11.6	0.7
CCOc1nc(-c2ccccc2)ccc1-c1noc(-c2ccncc2)n1	196.2	5.1	1.3	33.4	30.3	·
COc1ccc(OCCOCCN2CCOCC2)cc1	99.4	2.9	1.1	-3.3	3.4	2.0
CC1=CC(=O)C=C(C)C1=NOC(=O)c1cccc([N+](=O)[O-])c1	94.7	86.3*	1	3.7	3.5	-1.1
Cc1nc2ccccc2n1CCc1nc2c3ccccc3nc(SCC#N)n2n1	175.3	7.4	1.1	36.1	30.0	-11.4
COc1ccc(-n2c(=O)cc(N3CC(C)OC(C)C3)[nH]c2=O)cc1 (stereo not drawn)	103.5	-2.2	1.1	-19.1	-2.1	-0.8
N#C/C(=N\Nc1ccc(Cl)cc1)C(=N)N1CCCCC1	44.3	3.6	1.2	-2.8	11.7	3.5
Cc1ccc(C(=O)CSC2=C(C#N)C(c3ccco3)CC(=O)N2)c(C)c1 (stereo not drawn)	69.0	7.5	1.2	60.3*	63.7*	-5.5
CC(=O)NC(NC(C)=O)c1ccc(N(C)C)cc1	130.5	-1.1	1.2	-14.3	-1.5	7.9
Cc1nnc(NC(=O)c2ccc(-c3cccc(C(F)(F)F)c3)o2)s1	288.5*	7.3	1	43.6	45.9	2.1
CCN1CCc2c(C#N)c(NCc3ccccc3)nc(N(CC)CC)c2C1	675.4*[fluorescence artefact?]	6.1	1	4.6	-0.2	3.5
CCOC(=O)C1=C(C)N(CCCC(=O)O)C(=O)NC1c1ccc2c(c1)OCO2 (stereo not drawn)	·	·	1.1	·	·	·
Cc1cccc(-n2c(O)c(C=NCCCN3CCOCC3)c3ccccc3c2=O)c1	120.0	4.8	1.1	-4.9	0.2	-1.9
COCCCNc1c2c3c(cccc3[nH]c1=O)C(=O)c1ccccc1-2	88.6	11.0	1	-16.1	0.3	47.8*[fluorescence artefact?]
CCC1=C2CC[C@H]3C(=O)N(CC(=O)OC)C(=O)[C@H]3[C@H]2[C@@]2(Cc3ccccc3)C(=NCCOC)OC(=O)N2C1=O	·	·	1.1	·	·	·
COc1cccc2cc(-c3nc(-c4cccs4)cs3)c(=O)oc12	86.5	3.7	1.6	50.2*[fluorescence artefact?]	24.5	0.7
CCCS(=O)(=O)N1CCC(C(=O)N2CCN(C(=O)OCC)CC2)CC1	72.9	8.2	1.3	7.4	16.0	-7.0
COc1ccc2cc3cc(C(=O)Nc4ccc5c(c4)OCO5)oc3nc2c1	158.7	8.5	1.1	23.5	39.4	0.4
Cc1cc(C)c(C#N)c(SCc2cc3c(cc2Cl)OCO3)n1	189.3	3.8	1.2	56.0*[fluorescence artefact?]	58.2*[fluorescence artefact?]	2.9
O=c1c2c(-c3ccco3)csc2nc(SCc2cn3cccnc3n2)n1-c1ccccc1	81.2	3.4	1	67.2*[fluorescence artefact?]	28.4	-5.4

Assay outcomes (PubChem)
